The entries come from a sample that favours the strongest signals as a whole.
What was measured:
Experiment in all cases: glycan array binding signal (z-score within array); higher = stronger binding
Settings in all cases: glycan notation: IUPAC condensed, linker removed
[1] = molecular target: GlcNAc(b1-2)[GlcNAc(b1-4)]Man(a1-3)[GlcNAc(b1-4)][GlcNAc(b1-2)[GlcNAc(b1-6)]Man(a1-6)]Man(b1-4)GlcNAc(b1-4)[Fuc(a1-6)]GlcNAc
How it was run: (§1)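 The binding signal is a Z-score computed within each array. Data were drawn from 3228 arrays in the Consortium for Functional Glycomics database, restricted to those with a known protein sequence. Scores were averaged over arrays of the same protein sequence at different concentrations or buffers, and over linkers, and negative values can be taken as non-binding.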

[2] = molecular target: GlcNAc(b1-3)Gal(b1-4)GlcNAc(b1-2)Man(a1-3)[GlcNAc(b1-3)Gal(b1-4)GlcNAc(b1-2)Man(a1-6)]Man(b1-4)GlcNAc(b1-4)GlcNAc
How it was run: as §1

[3] = molecular target: GlcNAc(b1-3)Gal(b1-4)GlcNAc(b1-3)Gal(b1-4)GlcNAc(b1-2)Man(a1-3)[GlcNAc(b1-3)Gal(b1-4)GlcNAc(b1-3)Gal(b1-4)GlcNAc(b1-2)Man(a1-6)]Man(b1-4)GlcNAc(b1-4)GlcNAc
How it was run: as §1

[4] = molecular target: GlcNAc(b1-3)Gal(b1-4)GlcNAc(b1-3)Gal(b1-4)GlcNAc(b1-2)[GlcNAc(b1-3)Gal(b1-4)GlcNAc(b1-3)Gal(b1-4)GlcNAc(b1-6)]Man(a1-6)[GlcNAc(b1-3)Gal(b1-4)GlcNAc(b1-3)Gal(b1-4)GlcNAc(b1-2)Man(a1-3)]Man(b1-4)GlcNAc(b1-4)[Fuc(a1-6)]GlcNAc
How it was run: as §1

[5] = molecular target: GlcNAc(b1-3)Gal(b1-4)GlcNAc(b1-3)Gal(b1-4)GlcNAc(b1-3)Gal(b1-4)GlcNAc(b1-2)Man(a1-3)[GlcNAc(b1-3)Gal(b1-4)GlcNAc(b1-3)Gal(b1-4)GlcNAc(b1-3)Gal(b1-4)GlcNAc(b1-2)Man(a1-6)]Man(b1-4)GlcNAc(b1-4)[Fuc(a1-6)]GlcNAc
How it was run: as §1

[6] = molecular target: GlcNAc(b1-3)Gal(b1-4)GlcNAc(b1-3)Gal(b1-4)GlcNAc(b1-3)Gal(b1-4)GlcNAc(b1-2)[GlcNAc(b1-3)Gal(b1-4)GlcNAc(b1-3)Gal(b1-4)GlcNAc(b1-3)Gal(b1-4)GlcNAc(b1-6)]Man(a1-6)[GlcNAc(b1-3)Gal(b1-4)GlcNAc(b1-3)Gal(b1-4)GlcNAc(b1-3)Gal(b1-4)GlcNAc(b1-2)Man(a1-3)]Man(b1-4)GlcNAc(b1-4)[Fuc(a1-6)]GlcNAc
How it was run: as §1

[7] = molecular target: Man(a1-2)Man(a1-6)[Man(a1-3)]Man(a1-6)[Man(a1-2)Man(a1-2)Man(a1-3)]Man
How it was run: as §1

[8] = molecular target: Neu5Ac(a2-3)Gal(b1-3)[Fuc(a1-4)]GlcNAc(b1-3)Gal(b1-4)[Fuc(a1-3)]GlcNAc
How it was run: as §1

[9] = molecular target: Neu5Ac(a2-3)Gal(b1-3)[Neu5Ac(a2-6)]GalNAc
How it was run: as §1

[10] = molecular target: Neu5Ac(a2-3)Gal(b1-4)GlcNAc(b1-2)Man(a1-3)[GlcNAc(b1-2)Man(b1-4)GlcNAc(b1-2)Man(a1-6)]Man(b1-4)GlcNAc(b1-4)GlcNAc
How it was run: as §1

[11] = molecular target: Neu5Ac(a2-3)Gal(b1-4)GlcNAc(b1-3)Gal(b1-4)GlcNAc
How it was run: as §1

[12] = molecular target: Neu5Ac(a2-3)Gal(b1-4)GlcNAc(b1-3)Gal(b1-4)GlcNAc(b1-3)Gal(b1-4)GlcNAc(b1-2)Man(a1-3)[Neu5Ac(a2-3)Gal(b1-4)GlcNAc(b1-3)Gal(b1-4)GlcNAc(b1-3)Gal(b1-4)GlcNAc(b1-2)Man(a1-6)]GalNAc
How it was run: as §1

[13] = molecular target: Neu5Ac(a2-3)Gal(b1-4)GlcNAc(b1-6)[Gal(b1-3)]GalNAc
How it was run: as §1

[14] = molecular target: Neu5Ac(a2-3)Gal(b1-4)[Fuc(a1-3)]GlcNAc(b1-3)GalNAc
How it was run: as §1

[15] = molecular target: Neu5Ac(a2-3)[GalNAc(b1-4)]Gal(b1-4)GlcNAc
How it was run: as §1

[16] = molecular target: Neu5Ac(a2-6)Gal(b1-4)GlcNAc(b1-2)Man(a1-3)[GlcNAc(b1-2)Man(b1-4)GlcNAc(b1-2)Man(a1-6)]Man(b1-4)GlcNAc(b1-4)GlcNAc
How it was run: as §1

[17] = molecular target: Neu5Ac(a2-6)Gal(b1-4)GlcNAc(b1-2)Man(a1-3)[Neu5Ac(a2-6)Gal(b1-4)GlcNAc(b1-2)Man(a1-6)]Man(b1-4)GlcNAc(b1-4)GlcNAc
How it was run: as §1

[18] = molecular target: Neu5Ac(a2-6)Gal(b1-4)GlcNAc(b1-2)Man(a1-3)[Neu5Ac(a2-6)Gal(b1-4)GlcNAc(b1-2)Man(a1-6)]Man(b1-4)GlcNAc(b1-4)[Fuc(a1-6)]GlcNAc
How it was run: as §1

[19] = molecular target: Neu5Ac(a2-6)Gal(b1-4)GlcNAc(b1-3)Gal(b1-4)GlcNAc(b1-3)Gal(b1-4)GlcNAc(b1-2)Man(a1-3)[Neu5Ac(a2-6)Gal(b1-4)GlcNAc(b1-3)Gal(b1-4)GlcNAc(b1-3)Gal(b1-4)GlcNAc(b1-2)Man(a1-6)]GalNAc
How it was run: as §1

[20] = molecular target: Neu5Ac(a2-6)GalNAc(b1-4)GlcNAc6S
How it was run: as §1

[21] = molecular target: Neu5Ac(a2-8)Neu5Ac(a2-8)Neu5Ac(a2-3)[Gal(b1-3)GalNAc(b1-4)]Gal(b1-4)Glc
How it was run: as §1

[22] = molecular target: Neu5Ac9Ac(a2-6)Gal(b1-4)GlcNAc
How it was run: as §1

B1: BabA (Helicobacter pylori), O52269_HELPY (protein)
chain: AEDDGFYMSAGYQIGEAAQMVKNTKGIQELSDNYENLSNLLTRYSTLNTLIKLSADPSAVNAARENLGASAKNLIGDTKNSPAYQAVLLAINAAVGFWNVVGYVTQCGGNANGQKSTSSTTIFNNEPGYRSTSITCSLNGHMPGYYGPMSIENFKKLNEAYQILQTALKNGLPALKENNGTVNVTYSYTCSGEGNDNCSLQTTGVTNQNNGTKTETQTIDGKSVTTTISSKVVDSQ
[1]
  glycan array binding signal (z-score): -0.373
[2]
  glycan array binding signal (z-score): 0.363
[3]
  glycan array binding signal (z-score): 4.69
[4]
  glycan array binding signal (z-score): 3.66
[5]
  glycan array binding signal (z-score): 2.94
[6]
  glycan array binding signal (z-score): 2.92
[7]
  glycan array binding signal (z-score): -0.83
[8]
  glycan array binding signal (z-score): 0.749
[9]
  glycan array binding signal (z-score): 0.266
[10]
  glycan array binding signal (z-score): -1.52
[11]
  glycan array binding signal (z-score): -0.291
[12]
  glycan array binding signal (z-score): 9.34
[13]
  glycan array binding signal (z-score): 1.93
[14]
  glycan array binding signal (z-score): 0.626
[15]
  glycan array binding signal (z-score): -0.627
[16]
  glycan array binding signal (z-score): -0.829
[17]
  glycan array binding signal (z-score): -0.571
[18]
  glycan array binding signal (z-score): 1.19
[19]
  glycan array binding signal (z-score): 5.39
[20]
  glycan array binding signal (z-score): -0.637
[21]
  glycan array binding signal (z-score): 0.344
[22]
  glycan array binding signal (z-score): -0.224

Reference: the supplement of paper PMC8728848
